Assay results as given in PubChem BioAssay (EPA / NIEHS).
Records with an inconclusive call do not appear. Calls of active or inactive are those of the source. Rule for the calls: active = hit-call score of the fitted dose curve at least 0.9, where 1 is the maximum; inconclusive = response in the unintended direction; inactive = score below 0.9.

biological target: Retinoic acid receptor RXR-alpha (Homo sapiens) (UniProt P19793); test: ATG_RXRa_TRANS: Attagene TRANS-FACTORIAL HepG2 Assay for human Retinoid X Receptor alpha (RXRa) (AID 2283012)
Protocol: ATG_TRANS is a cell-based, multiplexed-readout assay that uses HepG2, a human liver cell line, with measurements taken at 24 hours after chemical dosing in a 24-well plate.ATG_RXRa_TRANS is one of 30 assay component(s) measured or calculated from the ATG_TRANS assay. It is designed to make measurements of mRNA induction, a form of inducible reporter, as detected with fluorescence intensity signals by Reverse transcription polymerase chain reaction (RT-PCR) and Capillary electrophoresis technology.Data from the assay component ATG_RXRa_TRANS was analyzed into 1 assay endpoint. This assay endpoint, ATG_RXRa_TRANS, was analyzed in the positive analysis fitting direction relative to DMSO as the negative control and baseline of activity. Using a type of inducible reporter, measures of mRNA for gain-of-signal activity can be used to understand the reporter gene at the transcription factor-level as they relate to the gene RXRA. Furthermore, this assay endpoint can be referred to as a primary readout, because this assay has produced multiple assay endpoints where this one serves a reporter gene function. To generalize the intended target to other relatable targets, this assay endpoint is annotated to the nuclear receptor intended target family, where the subfamily is non-steroidal.
Human liver HepG2 cells are transiently transfected with multiple reporter transcription units (MRTUs) in 6-well plates using FuGene 6 reagent (Roche; 3 ml FuGene/1 mg DNA). The MRTU constructs are regulated by a cis-regulating element (promoter). […] A major difference between the CIS and TRANS system is that in CIS activities of endogenous TFs are measured, whereas the TRANS assay evaluates changes in activities of exogenous, chimeric NR-Gal4 proteins. […] At the end of 24 hour incubation, total RNA was isolated using TriZol reagent (Invitrogen). The isolated RNA is then reverse-transcribed using oligo(dT) primer and Mo-MLV reverse transcriptase (Invitrogen) with DNAse I (Ambion) treatment for 30 min. The one-tenth of the produced cDNA was amplified by PCR using Taq DNA polymerase (Invitrogen) and two reporter sequence-specific primers. The PCR products were fluorescently labeled by primer extension with 6-arboxyfluorescein (6-FAM) 5'-labeled reporter sequence-specific primer (2 min at 95 C, 20 s at 68 C and 10 min at 72 C) and these products were digested with 5U of HpaI (New England Biolabs) for 2h at 37 C. The fragments were purified using Qiaquick PCR columns (Qiagen), analyzed on an ABI 3130xL genetic analyzer (Applied Biosystems) with peak positions identified by using a set of X-rhodamine (ROX)-labeled MapMarker1000 molecular weight standards (BioVentures). The raw capillary electrophoresis data was processed using Attagraph software (Attagene).

Chain of Retinoic acid receptor RXR-alpha (Homo sapiens) (P19793 whole entry, looked up): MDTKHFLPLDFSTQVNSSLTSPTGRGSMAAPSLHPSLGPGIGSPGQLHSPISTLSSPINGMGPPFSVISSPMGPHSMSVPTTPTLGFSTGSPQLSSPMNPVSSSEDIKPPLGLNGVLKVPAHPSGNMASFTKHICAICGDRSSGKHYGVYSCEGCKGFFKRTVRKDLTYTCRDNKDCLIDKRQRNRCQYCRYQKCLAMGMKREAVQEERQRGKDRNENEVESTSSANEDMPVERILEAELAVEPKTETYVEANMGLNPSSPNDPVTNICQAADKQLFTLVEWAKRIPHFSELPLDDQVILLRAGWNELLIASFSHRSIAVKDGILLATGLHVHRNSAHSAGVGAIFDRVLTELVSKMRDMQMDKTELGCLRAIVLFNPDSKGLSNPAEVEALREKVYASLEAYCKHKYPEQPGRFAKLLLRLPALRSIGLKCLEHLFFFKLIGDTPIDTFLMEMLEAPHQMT

Q: With `CC(C)C1(C)N=C(c2nc3ccccc3cc2C(=O)O)NC1=O` (stereo not given) as the compound, how does the outcome read?
A: inactive

Q: For `COC(=O)N(OC)c1ccccc1COc1ccn(-c2ccc(Cl)cc2)n1`, which outcome is on record?
A: inactive

Q: For `OC(c1ccc(Cl)cc1)(c1cncnc1)c1ccccc1Cl` (stereo not given), which outcome is on record?
A: inactive

Q: For `COP(=S)(OC)Oc1nc(Cl)c(Cl)cc1Cl`, which outcome is on record?
A: inactive

Q: Which outcome does the source give for `COc1ccc(C(c2ccc(OC)cc2)C(Cl)(Cl)Cl)cc1` here?
A: inactive

Q: `CCNc1nc(Cl)nc(NCC)n1` was tested. Which outcome did it give?
A: inactive

Q: For `C=CC1(C)OC(=O)N(c2cc(Cl)cc(Cl)c2)C1=O` (stereo not given), which outcome is on record?
A: inactive

Q: How did the outcome turn out when `CNC(=O)ON=CC(C)(C)SC` was run?
A: inactive

Q: With `CCNc1nc(Cl)nc(NC(C)C)n1` as the compound, how does the outcome read?
A: inactive

Q: With `CNC(=S)S` as the compound, how does the outcome read?
A: inactive

Q: `C#CCOS(=O)OC1CCCCC1Oc1ccc(C(C)(C)C)cc1` (stereo not given) was tested. Which outcome did it give?
A: inactive

Q: Which outcome does the source give for `CCCCNC(=O)OCC#CI` here?
A: inactive

Q: `CN(C)C(=S)SSC(=S)N(C)C` was tested. Which outcome did it give?
A: inactive

Q: With `C=CCC1=C(C)[C@@H](OC(=O)[C@@H]2[C@@H](C=C(C)C)C2(C)C)CC1=O` as the compound, how does the outcome read?
A: inactive

Q: Which outcome does the source give for `COc1cnc(OC)n2nc(NS(=O)(=O)c3c(OCC(F)F)cccc3C(F)(F)F)nc12` here?
A: inactive

Q: For `COC(=O)C(C)Oc1ccc(Oc2ccc(Cl)cc2Cl)cc1` (stereo not given), which outcome is on record?
A: inactive

Q: `CC1COC(Cn2cncn2)(c2ccc(Oc3ccc(Cl)cc3)cc2Cl)O1` (stereo not given) was tested. Which outcome did it give?
A: inactive

Q: Which outcome does the source give for `CCCCOC(=O)c1ccccc1C(=O)OCCCC` here?
A: inactive

Q: With `COc1nc(NC(C)C)nc(NC(C)C)n1` as the compound, how does the outcome read?
A: inactive

Q: How did the outcome turn out when `CCOP(=S)(OCC)SCn1c(=O)oc2cc(Cl)ccc21` was run?
A: inactive

Q: Which outcome does the source give for `CC(C)Oc1cc(-n2nc(C(C)(C)C)oc2=O)c(Cl)cc1Cl` here?
A: inactive

Q: Which outcome does the source give for `Fc1ccc(Oc2ccnc3cc(Cl)cc(Cl)c23)cc1` here?
A: inactive

Q: For `CCCC1COC(Cn2cncn2)(c2ccc(Cl)cc2Cl)O1` (stereo not given), which outcome is on record?
A: inactive

Q: `CO/C=C(/C(=O)OC)c1ccccc1Oc1cc(Oc2ccccc2C#N)ncn1` was tested. Which outcome did it give?
A: inactive

Q: How did the outcome turn out when `COC(=O)C=C(C)OP(=O)(OC)OC` was run?
A: inactive

Q: `Oc1ccccc1-c1ccccc1` was tested. Which outcome did it give?
A: inactive

Q: Which outcome does the source give for `CC(Oc1ccc(Cl)cc1Cl)C(=O)O` (stereo not given) here?
A: inactive

Q: For `CCOC(=O)CC(SP(=S)(OC)OC)C(=O)OCC` (stereo not given), which outcome is on record?
A: inactive

Q: How did the outcome turn out when `N#CC(CCc1ccc(Cl)cc1)(Cn1cncn1)c1ccccc1` (stereo not given) was run?
A: inactive

Q: `N#Cc1nn(-c2c(Cl)cc(C(F)(F)F)cc2Cl)c(N)c1S(=O)C(F)(F)F` (stereo not given) was tested. Which outcome did it give?
A: inactive

Q: With `CCOC(=O)C(Cl)Cc1cc(-n2nc(C)n(C(F)F)c2=O)c(F)cc1Cl` (stereo not given) as the compound, how does the outcome read?
A: inactive

Q: With `CON(C)C(=O)Nc1ccc(Cl)c(Cl)c1` as the compound, how does the outcome read?
A: inactive

Q: For `CCCCC(CC)COC(=O)c1ccccc1C(=O)OCC(CC)CCCC` (stereo not given), which outcome is on record?
A: inactive

Q: Which outcome does the source give for `O=C(Nc1ccccc1)Nc1ccnc(Cl)c1` here?
A: inactive

Q: How did the outcome turn out when `COc1nc(C)nc(NC(=O)NS(=O)(=O)c2ccccc2CCC(F)(F)F)n1` was run?
A: inactive

Q: Which outcome does the source give for `CC(C)(C)c1ccc(CSc2cnn(C(C)(C)C)c(=O)c2Cl)cc1` here?
A: inactive

Q: Which outcome does the source give for `N#Cc1cc(Br)c(O)c(Br)c1` here?
A: inactive

Q: For `O=C(O)c1nc(Cl)ccc1Cl`, which outcome is on record?
A: inactive

Q: For `Cc1ccc(-c2c(Cl)nc(C#N)n2S(=O)(=O)N(C)C)cc1`, which outcome is on record?
A: inactive

Q: `COc1nc(C)nc(NC(=O)NS(=O)(=O)c2ccccc2Cl)n1` was tested. Which outcome did it give?
A: inactive
